# Laboratory results from article PMC4336329 (PLoS ONE, 2015).
# Among all 310,000 compounds or so, about 14,000 (4.5%) showed an effect of 50% or more. The effect is printed as a negative number. The sample as a whole holds a higher share of strong results than the screen did.
# Target: human ether-à-go-go-related gene (hERG) potassium channel (human, UniProt Q12809)
# Assay: primary screen, population patch clamp on CHO cells stably expressing hERG; higher = less effect of the substance
# 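Note: peak tail current of the secondary pulse compared with the same well before compound.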
# Chain of human ether-à-go-go-related gene (hERG) potassium channel (Q12809 whole entry, looked up): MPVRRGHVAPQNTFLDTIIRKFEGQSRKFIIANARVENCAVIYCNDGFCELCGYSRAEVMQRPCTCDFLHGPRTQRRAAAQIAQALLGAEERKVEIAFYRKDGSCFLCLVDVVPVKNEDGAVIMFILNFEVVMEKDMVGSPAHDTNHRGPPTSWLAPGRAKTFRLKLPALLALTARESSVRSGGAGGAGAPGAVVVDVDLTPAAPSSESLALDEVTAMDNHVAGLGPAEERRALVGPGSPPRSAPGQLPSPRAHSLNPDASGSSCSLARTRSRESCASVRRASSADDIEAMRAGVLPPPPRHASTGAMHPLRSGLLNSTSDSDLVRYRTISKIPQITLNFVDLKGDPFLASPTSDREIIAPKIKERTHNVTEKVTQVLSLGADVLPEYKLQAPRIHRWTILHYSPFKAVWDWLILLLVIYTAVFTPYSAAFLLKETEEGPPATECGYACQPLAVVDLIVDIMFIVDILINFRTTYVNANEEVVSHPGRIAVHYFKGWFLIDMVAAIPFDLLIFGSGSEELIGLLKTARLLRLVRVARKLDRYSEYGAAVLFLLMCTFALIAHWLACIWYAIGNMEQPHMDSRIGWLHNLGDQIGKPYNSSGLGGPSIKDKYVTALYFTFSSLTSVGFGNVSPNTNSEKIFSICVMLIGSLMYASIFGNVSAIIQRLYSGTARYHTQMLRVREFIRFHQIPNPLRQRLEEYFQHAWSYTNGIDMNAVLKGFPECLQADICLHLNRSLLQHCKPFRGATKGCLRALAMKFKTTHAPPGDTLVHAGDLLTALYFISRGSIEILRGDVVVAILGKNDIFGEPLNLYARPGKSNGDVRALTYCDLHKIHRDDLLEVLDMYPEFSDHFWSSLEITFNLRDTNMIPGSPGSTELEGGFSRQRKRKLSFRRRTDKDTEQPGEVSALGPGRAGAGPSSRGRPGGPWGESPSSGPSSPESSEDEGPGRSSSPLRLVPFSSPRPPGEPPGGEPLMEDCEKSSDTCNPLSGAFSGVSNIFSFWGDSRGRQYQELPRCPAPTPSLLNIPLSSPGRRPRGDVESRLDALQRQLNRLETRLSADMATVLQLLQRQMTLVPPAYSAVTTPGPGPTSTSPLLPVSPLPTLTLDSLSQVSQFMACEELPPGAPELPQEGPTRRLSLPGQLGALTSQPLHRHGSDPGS
row,Structure (SMILES),"hERG current change (%, negative = inhibition) at 10uM [%]"
1,CCOc1ccccc1C(=O)NCC(=O)NCC1CCCCC1,12.2
2,O=[N+]([O-])c1ccc(Cl)c(/C=N/N2CCN(Cc3ccc(Cl)cc3)CC2)c1,4.9
3,CCn1cc(CN2CCC(n3nccc3NC(=O)CCOc3ccccc3)CC2)c(C)n1,7.84
4,CC1CCN(C(=O)CSc2ccc(-c3ccccc3)nn2)CC1,-11.8
5,CCCC12CN3CCN(CC(C3)/C1=N\NC(=O)c1ccccc1N)C2,-4.19
6,CCCn1c(N)c(Sc2ccc(Cl)cc2)c(=O)n(CCC)c1=O,-43.3
7,COC(=O)/C(=C/N(C)C)C(=O)N1CCN(c2ccc(Cl)c(Cl)c2)CC1,-25
8,Cn1ncc(Br)c1C(=O)NC1CCCC1,24.1
9,CC1CCN(CCOCCOc2ccc(Br)cc2Cl)CC1.O=C(O)C(=O)O,-75.5
10,O=C(c1cc(COc2ccc(F)cc2F)on1)N1CCOCC1,17.7
11,COc1ccc(C(=O)c2ccc([N+](=O)[O-])cc2Cl)cc1,-16.2
12,Cc1ccc(NC(=S)N(C)N)cc1Cl,16.8
13,COc1ccc(/C=N/NC(=O)c2ccc3nc[nH]c3c2)c(OC)c1OC,12.9
14,CC(=O)NC1C(OCc2ccccc2)OC2COC(C)(C)OC2C1O (centres unmarked),18.3
15,COc1ccc(N2CCN(CC(O)COc3cc(C)ccc3C)CC2)cc1.Cl (centres unmarked),-33.8
16,COc1ccc(C(=O)CCC(=O)N2CCN(c3ccc([N+](=O)[O-])cc3)CC2)cc1,-63.8
17,COc1ccc(-c2cc(C(=O)c3c(N)n(C)c(=O)n(C)c3=O)c3ccccc3n2)cc1,-15.5
18,CN1C(=O)/C(=C/c2cccn2-c2ccc3ccccc3c2)C(=O)NC1=S,12.2
19,CCCCCCCNC(=O)C1(CC2CC(c3ccc(Cl)cc3)=NO2)CCNCC1 (centres unmarked),-63.1
20,NC(=O)c1cc(-c2csc(NCCc3ccccc3)n2)ccc1O,6.05
21,Cc1ccc2c(c1)C(c1ccccc1)N(C(=O)c1ccccc1)CC(=O)N2 (centres unmarked),-7.17
22,CCN(CC)c1ccc(CN2CCC(C(=O)NCc3ccc(C)cc3)CC2)cc1.O=C(O)C(=O)O,-65.3
23,N#CCCn1cc(C(=O)Nc2ccc(C(=O)O)cc2)c(-c2ccc([N+](=O)[O-])cc2)n1,23.2

row,Structure (SMILES),"hERG current change (%, negative = inhibition) at 10uM [%]"
1,Cc1ccc(C(=O)N/C(=C\c2ccccc2)C(=O)NCc2cccnc2)cc1,-71.9
2,CCOC(=O)Nc1sc(C)c(C)c1C(N)=O,9.44
3,CC(C)COc1nc2ccccc2nc1N1CCN(C)CC1,-72.9
4,Cc1ccc(N2CCN(CCc3nc4cc(NC(=O)c5ccco5)ccc4n3C)CC2)cc1,-70.7
5,COc1cc(CN2CCN(c3cccc(C)c3C)CC2)cc(Br)c1O,-12.6
6,Cc1ccc(OCCn2c(NC(=O)c3ccco3)nc3ccccc32)cc1,-5.24
7,COc1ccccc1CN1CC(C(=O)NCCN(C)CCc2ccccc2)CCC1=O (centres unmarked),-65.7
8,COc1ccc(C(=O)C2CCCN(C3CSCCSC3)C2)c(C)c1 (centres unmarked),-13
9,CCN(CC)C(=O)C1CCN(S(=O)(=O)c2ccc(-n3cnnn3)cc2)CC1,-30
10,OCCOCCn1c(C2CCCN2c2nc(-c3ccc(F)cc3)cs2)nc2cc(Cl)c(Cl)cc21 (centres unmarked),-28.7
11,COC(=O)Cc1ccc(NC(=S)NCc2ccc(OC)cc2)cc1,-18.2
12,CN(C)CCCN(C(=O)c1ccc(S(=O)(=O)N2CCCCCC2)cc1)c1nc2ccc(F)cc2s1.Cl,-73.1
13,CCN(CC)/C(N)=N/c1nc(C)cc(C)n1,7.16
14,CC(C)C[C@H]1CN=C(Nc2ccccc2)N1CCC1CCCC1,-51.5
15,Cc1cccc(NS(=O)(=O)c2ccc(OCC(=O)N3CCCC3)cc2)c1,-19.1
16,CCOC(=O)Nc1ccc2nc3n(c(=O)c2c1)CCCCC3,7.45
17,CCc1ccc(OCC(=O)Nc2ccc(S(=O)(=O)N3CCCC3)cc2)c(Br)c1,-4.25
18,OC(CNCCCCNCC(O)C(F)(F)F)C(F)(F)F (centres unmarked),19.8
19,O=S(=O)(c1ccccc1)c1ncc(C(F)(F)F)cc1O,9
20,COc1cccc2sc(=NC(=O)CS(=O)(=O)c3ccc(F)cc3)n(C)c12,-0.213
21,CCc1sc2nc(SCC(=O)Nc3cc(C)on3)n(-c3cccc(OC)c3)c(=O)c2c1C,10.2
22,O=C(C(=O)N1CCN(C(=O)c2ccco2)CC1)c1c[nH]c2ccccc12,-2.67
23,CC(=O)c1ccc(NC(=O)CCc2nnc3ccc(NCc4ccco4)nn23)cc1,9.4

row,Structure (SMILES),"hERG current change (%, negative = inhibition) at 10uM [%]"
1,CC(C)c1cccc(C(C)C)c1OCCCCN1CCCC1,-22.7
2,O=C(c1ccc(-c2ccc(Cl)cc2)o1)N1CCN(c2ccc([N+](=O)[O-])cc2Cl)CC1,3.9
3,COc1ccc(C=Nc2cccc3ncccc23)cc1,4.44
4,CC(C)N(Cc1nc(-c2ccccc2)no1)C(=O)c1ccc(Br)o1,-18.8
5,COC(=O)[C@@H]1CCCN1C(=O)CCc1nnc(C2CCCCC2)o1,6.94
6,COc1ccc(N2CCN(C(=O)CSc3ccccc3)CC2)cc1,4.44
7,CCN(CC)CCn1c(=S)[nH]c2ccc(Cl)cc2c1=O,-60.8
8,O=C(CC1C(=O)NCCN1Cc1ccc(Cl)c(F)c1)NCC1CCOCC1 (centres unmarked),9.07
9,CSc1ccc(CN2CCC(n3nccc3NC(=O)C3CCOC3)CC2)cc1 (centres unmarked),-67.8
10,COc1ccc(C(CNc2ncnc3sc(C)c(C)c23)N(C)C)cc1 (centres unmarked),-56.4
11,Cc1noc(C)c1C(=O)Nc1nc(-c2ccccc2Cl)cs1,-0.869
12,COc1ccc(NS(=O)(=O)c2ccc(O)c(NC(=O)c3ccc(S(=O)(=O)N4CCCCCC4)cc3)c2)cc1,1.73
13,COc1cccc(C(=O)Nc2cc([N+](=O)[O-])ccc2N2CCN(C)CC2)c1,-71.7
14,CC[C@]12C=CCN3CCC4(c5cc(Br)c(OC)cc5N(C)C4[C@@](O)(C(=O)OC)[C@@H]1OC(C)=O)C32 (some centres unmarked),7.6
15,COc1ccc(C(=S)N2CCOCC2)cc1OC(=O)c1cccc([N+](=O)[O-])c1,-39.9
16,O=C(CN1C(=O)COc2ccccc21)NCCN1CCC(Cc2ccccc2)CC1,-56.6
17,CCN1C(=O)/C(=C\N2CCN(c3ccc(F)cc3)CC2)SC1=S,15.5
18,C(=C\c1ccccc1)/CN1CCN(Cc2nc(Cc3ccccc3)no2)CC1,-65.1
19,Cc1c(-c2cccc(NC(=O)c3ccco3)c2)nc2ncccn12,-13.3
20,Cc1cc(C[n+]2ncsc2N)c2ncccc2c1.[Br-],-33.8
21,C[n+]1c(-c2ccccc2)cc(CCCCc2cc(-c3ccccc3)[n+](C)c(-c3ccccc3)c2)cc1-c1ccccc1.[O-][Cl+3]([O-])([O-])[O-],-30.6
22,CCN(CC)CCn1c(=S)[nH]c2cc(C(=O)N3CC(C)CC(C)C3)ccc2c1=O (centres unmarked),-14.7
23,O=C(CCn1c(=O)c2ccccc2n(Cc2ccccc2)c1=O)NCc1ccc2c(c1)OCO2,-4.33

row,Structure (SMILES),"hERG current change (%, negative = inhibition) at 10uM [%]"
1,O=C(COc1ccc(/C=N/NC(=O)c2cc3ccccc3o2)cc1Br)Nc1ccccc1,19.3
2,Cc1nc2cc(NS(=O)(=O)c3c(C)c(C)cc(C)c3C)ccc2s1,3.47
3,O=C(CO/N=C/c1ccc(OC(F)F)cc1)NCc1ccco1,-51.8
4,COC(=O)[C@]1(C)N[C@H](c2ccc(-c3ccc(F)cc3)cc2)[C@@H]2C(=O)N(C)C(=O)[C@@H]21.O=C(O)C(F)(F)F,-1.3
5,C/C(=N\N1CCCCC1)c1c(O)[nH]c(=O)[nH]c1=O,-11
6,Cc1noc(C)c1COc1cccc(C(=O)OCC(=O)N2CC(=O)Nc3ccccc32)c1,-0.541
7,C/C(=N\NC(=O)c1cccc(F)c1)c1cccc(NC(=O)c2ccc(F)cc2)c1,13
8,Cc1csc(NC(=O)CSc2ccc(-c3ccc(F)cc3)nn2)n1,-26.8
9,Cc1cc2c(cc1C)-c1nnnn1C(C)(C)C2,15.2
10,C/C(Cn1cnc([N+](=O)[O-])n1)=N\NC(=O)c1ccccc1O,8.06
11,COc1ccc(C(=O)CNc2ccccc2CO)cc1,22.8
12,O=C(NCc1cccnc1)c1cc(Sc2cccc(Cl)c2)nc2ccccc12,-15.4
13,O=[N+]([O-])c1c(Nc2ccc(O)cc2)cc(Cl)c2nonc12,-26.1
14,Cc1ccc2c(c1)nnn2C1CCN(CC(=O)NCCc2ccccc2)CC1,-50.4
15,COc1ccc(C(c2nnnn2CCc2ccccc2)N2CCN(C3CCCC3)CC2)cc1.Cl (centres unmarked),-68
16,CCOc1ccccc1N1CC(C(=O)Nc2cc(Cl)ccc2-n2cncn2)CC1=O (centres unmarked),-10.3
17,O=C1C(C2=NC(C(=O)O)C3C(=O)N(c4ccc(Cl)cc4)C(=O)C23)=C(O)c2ccccc21 (centres unmarked),2.54
18,COC(=O)c1ccc(CSc2nc3c(cnn3-c3ccc(F)cc3)c(=O)[nH]2)o1,13.1
19,OC(CNCc1ccccc1Cl)COc1ccc(F)cc1 (centres unmarked),-21.3
20,Cc1cc2c(n1-c1ccc(Br)cc1)CC(C)(C)CC2=O,-33.5
21,COc1ccc(NC(=O)CCN2CCCC(C)C2)cc1 (centres unmarked),-23.2
22,Cl.Fc1ccccc1COc1ccccc1CNCc1ccncc1,-44
23,Cn1c(SCC(=O)Nc2ccc3c(c2)OCCO3)nnc1-c1ccco1,8.89
